High-throughput results deposited in PubChem by National Center for Advancing Translational Sciences (NCATS).
D2 ag-1: Beta-Arrestin HTS for Positive Allosteric Modulators of the Human D2 Dopamine Receptor: Agonists; D(2) dopamine receptor (Homo sapiens), P14416; DiscoveRx PathHunter D2 beta-arrestin, luminescence, 90 min; 100% = 57 uM dopamine signal; activation, % (test concentration not listed); 360,000 tested, 0.084% active; AID 624465, 2012; in the data active = activation above about 40%; inconclusive = between about 15% and that limit
Target sequence (P14416 whole entry, looked up): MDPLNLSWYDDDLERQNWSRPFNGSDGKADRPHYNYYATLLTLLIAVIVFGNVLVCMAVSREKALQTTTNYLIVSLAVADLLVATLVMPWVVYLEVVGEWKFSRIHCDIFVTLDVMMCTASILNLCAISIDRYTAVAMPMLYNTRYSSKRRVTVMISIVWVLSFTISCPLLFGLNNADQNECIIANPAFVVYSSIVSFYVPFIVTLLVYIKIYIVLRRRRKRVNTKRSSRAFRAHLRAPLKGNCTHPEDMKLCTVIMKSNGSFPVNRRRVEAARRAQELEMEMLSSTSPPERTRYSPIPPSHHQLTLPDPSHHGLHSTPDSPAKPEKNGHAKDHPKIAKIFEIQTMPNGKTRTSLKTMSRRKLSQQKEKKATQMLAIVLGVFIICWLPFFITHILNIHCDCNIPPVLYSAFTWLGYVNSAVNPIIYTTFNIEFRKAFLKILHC
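Agonist mode: compounds alone added to overnight-plated D2 PathHunter cells for 90 min at 37 C, with 57 uM final dopamine (EC100) defining full response. Beta-arrestin recruitment detected by chemiluminescent reagent, read after 1 h at ambient temperature.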
D2 PAM-1: HTS Assay for Positive Allosteric Modulators of the Human D2 Dopamine Receptor: Primary Screen for Potentiators. HEK293 T-REx D2, calcium flux, EC20 dopamine potentiation. potentiation, % at 10 µM. 340,000 tested, 0.34% active. AID 485347, 2010;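 active = potentiation over 3 SD above the plate norm, cut at about 30% in these data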; also: 0% is about no effect
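Primary screen. Calcium kinetics in induced HEK293 T-REx D2 cells: compound pre-addition 180 s, EC20 dopamine, 180 s more.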
D2 ag-2: HTS Assay for Allosteric Agonists of the Human D2 Dopamine Receptor: Primary Screen for Agonists. D(2) dopamine receptor (Homo sapiens), P14416. HEK293 T-REx D2 cells, calcium flux agonist mode. activation, % at 2 µM. 340,000 tested, 0.53% active. AID 485358, 2010;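 active = activation over 3 SD above normal in the single-dose calcium agonist read, cut at about 30% in these data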; also: 0% is about no effect
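In this primary screen, compounds producing a positive calcium signal within 180 s of addition to tetracycline-induced, force-coupled HEK293 Trex D2 cells are flagged; cells are dye-loaded with a no-wash calcium kit beforehand.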
D2 antag: HTS Assay for Allosteric Antagonists of the Human D2 Dopamine Receptor: Primary Screen for Antagonists; 340,000 tested, 2% active; D(2) dopamine receptor (Homo sapiens), P14416; HEK293 TREx D2 cells, calcium flux, dopamine EC80; inhibition, % at 10 µM; in the data active = inhibition above about 30%; inactive = below that, where a call was filed; also: 0% is about no effect
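Cells plated overnight at 30 C with tetracycline; no-wash calcium dye, 30–90 min RT; 10 s baseline; compound pinned; 180 s read; EC80 dopamine added; another 180 s read.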
D2 PAM-2: Beta-Arrestin HTS for Positive Allosteric Modulators of the Human D2 Dopamine Receptor: Potentiators | potentiation, % (no concentration beside the values) | 360,000 tested, 0.23% active | AID 624464, 2012 | D(2) dopamine receptor (Homo sapiens), P14416 | DiscoveRx D2 beta-arrestin cells, luminescence, 90 min; 100% = 57 uM dopamine signal; in the data active = potentiation above about 50%; inconclusive = mostly about 30% to 49%
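PathHunter D2 cells, attached overnight at 37 deg C, received compound in DMSO plus dopamine at EC20 (50 nM final) for 90 min at 37 deg C. Beta-arrestin recruitment was read as luminescence after 1 h with detection reagent at ambient temperature.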
* marks the source's active call; other numbers are inactive results; u = inconclusive; x = not tested or not shown. The list is not random: actives were taken first. Their share in the collection is about 2.4%.

SMILES | D2 ag-1 | D2 PAM-1 | D2 ag-2 | D2 antag | D2 PAM-2
COc1ccc(N2CCN(Cc3nc(N)nc(Nc4ccccc4OC)n3)CC2)cc1 | -4 | 9 | 0 | 8 | -4
CC1CCc2nc3ncn(Cc4cccc(F)c4)c(=O)c3cc2C1 (configuration not stated) | x | -5 | 0 | x | x
Fc1ccc(N2CCN(c3nnnn3-c3ccccc3)CC2)cc1 | 0 | -17 | -1 | 50* | -11
NC(=O)c1ccc(NCc2ccco2)c([N+](=O)[O-])c1 | -4 | 5 | 1 | 35* | -14
COc1ccccc1/C=C1\SC(=S)N(CCC(=O)Nc2nnc(C)s2)C1=O | 1 | -6 | 1 | 31* | -7
Cc1ccc(CSCC(=O)N2CCCC2)cc1 | -5 | 5 | 1 | 33* | -2
CCOC(=O)C1(C)CCN1C(=O)c1cccc(Cl)c1 (configuration not stated) | 42* | x | x | x | 4
C/C(N)=C(/C#N)C(=O)COC(=O)c1cc(-c2ccc(Br)cc2)nc2ccccc12 | 7 | -12 | 2 | 47* | -1
O=c1cc(-c2ccc(O)cc2)oc2ccc(O)cc12 | -1 | -7 | 0 | 37* | 11
CC1(C)Cc2c(ccc3ccccc23)/C(=C/C(=O)N2CCCCC2)N1 | -4 | 19 | 0 | 33* | -6
COc1ccc2c(=O)c3c(=O)n(CCc4ccccc4)c(C)nc3oc2c1 | 1 | x | x | x | 0
Cc1cc(OC(C)C(=O)N(Cc2ccc(N(C)C)cc2)Cc2ccco2)ccc1Cl (configuration not stated) | x | -1 | -1 | x | x
COc1ccccc1-c1noc(-c2ccc(NCc3cccnc3)c([N+](=O)[O-])c2)n1 | x | -1 | -1 | x | x
COCCNC(=S)N/N=C(\C)c1ccc(C)c([N+](=O)[O-])c1 | 2 | -2 | -2 | 32* | -6
O=c1c2oc3ccccc3c2n(Cc2ccc(Cl)cc2)c(=O)n1Cc1ccccc1 | x | 0 | 5 | x | x
NC(=O)C1CCN(S(=O)(=O)c2ccc(N3CCCCS3(=O)=O)cc2)CC1 | x | 3 | 3 | x | x
Cc1ccc2c(c1)c(=O)c(Br)c(C)n2Cc1ccccc1 | -5 | -5 | 0 | 56* | -18
CCc1cccc(-n2nnc(-c3nc(-c4cccs4)no3)c2N)c1 | x | 2 | 1 | x | x
COc1ccc(CC(=O)Nc2sc3c(c2C(=O)Nc2c(C)cccc2C)CCCCC3)cc1 | x | 0 | 0 | x | x
Cc1ccc(C(=O)CCC(=O)CCC(=O)O)cc1 | -1 | x | x | x | -2
CN1CCN(CCNC(=O)c2cnn(-c3ccc(Cl)cc3)c2C2CCN(C(=O)OC(C)(C)C)CC2)CC1 | x | -5 | 0 | x | x
CN(CC(=O)NNC(=O)CNC(=O)c1ccccc1F)S(=O)(=O)c1ccc(Cl)cc1 | 5 | 0 | 4 | -14 | 2
CCOc1cc2[nH]c(=S)n(Cc3ccc(C(=O)NCCN(CC)CC)cc3)c(=O)c2cc1OCC | -1 | -22 | 0 | 50* | -24
COc1ccc(S(=O)(=O)N(C(=O)c2ccco2)c2cc3sc(=O)oc3c3ccccc23)cc1 | u | 2 | 0 | 0 | 97*
CC1CC(C)CN(CCCNC(=O)CN2C(=O)CSc3ccc(S(=O)(=O)N4CCCCC4)cc32)C1 (configuration not stated) | -4 | -3 | 0 | 52* | -38
SMILES | D2 ag-1 | D2 PAM-1 | D2 ag-2 | D2 antag | D2 PAM-2
COc1ccc(CNC(=O)Nc2cc(C)cc(C)c2)cc1 | -3 | 10 | -2 | -12 | -11
Cc1ccccc1-c1noc(-c2ccc(O)cc2)n1 | 3 | -9 | 0 | 46* | 13
O=C(N/N=C/c1cccnc1)c1cccc(Cl)c1 | 1 | -3 | 2 | 35* | -9
O=C1S/C(=C\c2ccc(Cl)cc2)C(=O)N1CCn1cnnn1 | -5 | 38* | 1 | -1 | -7
O=C(CC1SC(N2CCOCC2)=NC1=O)Nc1cc([N+](=O)[O-])ccc1Cl (configuration not stated) | -5 | -21 | 0 | 54* | -14
O=S(=O)(c1ccccc1)c1nnn2c1nc(N1CCN(c3ccccc3)CC1)c1cc(Cl)ccc12 | x | -1 | 0 | x | x
COc1ccc(-c2cc(C(=O)Nc3cccnc3Cl)no2)cc1 | 3 | -7 | 1 | 18 | 3
CCN1C(=O)c2cccc3c(N)ccc(c23)C1=O | 14 | -9 | 151* | 61* | 2
CCOc1ccc(-c2nnc(NC(=O)Cc3ccc(OC)cc3)o2)cc1 | -4 | -8 | 0 | 35* | -7
CCN(Cc1nc2ccccc2c(=O)[nH]1)C(=O)c1cccc(S(=O)(=O)N2CCc3ccccc32)c1 | 1 | 0 | 0 | 47* | -1
Cc1cc(C)nc(N2CCCC(C(=O)Nc3nnc(C(C)(C)C)s3)C2)n1 (configuration not stated) | 2 | 3 | -2 | 48* | -11
CCn1nnnc1NCc1ccc(Cl)cc1 | 0 | 14 | 1 | 47* | -6
COc1ccc(N(C(=O)CNC(=O)c2ccco2)C(C(=O)NC2CCCCC2)c2cccnc2)cc1 (configuration not stated) | 2 | 20 | 1 | 38* | 0
COc1ccccc1C1CCN(Cc2ccc(Cl)c(Cl)c2)CC1 | -3 | -29 | -1 | 84* | -16
CC(C)CCN1C(Nc2ccccc2)=NC[C@@H]1CC(C)C | -4 | -24 | 0 | -1 | -9
O=c1[nH]c(CN2CCN(C/C=C/c3ccccc3)CC2)nc2ccccc12 | 0 | -27 | 29 | 63* | -24
CCc1cccc(CC)c1NC(=O)c1cc(S(=O)(=O)N2CCc3ccccc32)cn1C | x | 3 | 1 | x | x
CC(=O)c1ccc(NC(=O)CSc2cn(CC(=O)N3CCCCCC3)c3ccccc23)cc1 | x | -8 | 0 | x | x
O=C(NCc1cccnc1)c1ccc(COc2ccccc2Cl)cc1 | 1 | -5 | -1 | 4 | -13
Oc1ccc(-c2nccc(-c3ccc(Cl)cc3Cl)n2)cc1 | 0 | 95* | -1 | 6 | -3
COc1ccccc1CNC(=O)Cn1c(=O)nc(-c2ccccc2F)c2cc(Cl)ccc21 | x | 3 | -3 | x | x
Cc1nc2oc3ccccc3c(=O)c2c(=O)n1Cc1ccccc1 | -1 | -9 | 1 | 31* | -4
Cc1ccc(N2C(=O)c3ccccc3NC2C(C)Cc2ccc3c(c2)OCO3)cc1 (configuration not stated) | -3 | -1 | 1 | 34* | -3
N#C/C(=C\c1ccc(N2CCOCC2)o1)C(=O)NCCc1ccccc1 | 6 | 3 | 21 | 46* | -7
